This is an account of results in PubChem BioAssay (NCATS).

Where “and” joins values, the source holds several entries; their conditions need not be identical. Equal entries are not always repeated. Records with an inconclusive call do not appear. A number with no mark means an inactive call. Calls of active or inactive are those of the source. Calls come from the whole dose curve; as a rule, active = well fitted curve in the direction sought with a large enough effect; inconclusive = small, poorly fitted or top-dose-only effect, or another doubt; inactive = no such curve, though single readings can be large or run the other way.

The experiment can be described thus: qHTS Assay for Identifying Gametocytocidal Compounds (AID 743244).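 For max response: actives lower the fluorescent signal which means gametocytes are killed.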 The following applies: P. falciparum 3D7 stage III-V gametocytes, alamarBlue, 72 h; max response: active compounds read low. Put shortly:
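In this qHTS viability screen, late-stage 3D7 gametocytes are incubated with compound for 72 h, then with alamarBlue for 24 h; reduced resorufin fluorescence marks killing.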
% is set by controls: 0 for no effect and ±100 for the full control effect; potency is the fitted concentration of half-maximal effect.

As for `Brc1c(NC2=NCCN2)ccc2nccnc12`, the max response is -8.09% and 19.7%. For the compound `COC(=O)[C@@H](N)Cc1ccc(O)c(O)c1`, the max response was 43.3%. On the same count and under the same terms, with `CC[N+](C)(C)c1cccc(O)c1` the figure was 22.6% and 18%. Take `Cc1ccc(=O)n(-c2ccccc2)c1`: the max response was 6.86% and 22.4%. The same measure, in the same setting: with `NC1=NCC2c3ccccc3Cc3ccccc3N12` (configuration not stated) the figure was -4.93% and 13.9%. On the same count and under the same terms, in the case of `Cc1nc2sccn2c(=O)c1CCN1CCC(=C(c2ccc(F)cc2)c2ccc(F)cc2)CC1` it was -7.25% and 26.8%. Still for that read-out and setting: in the case of `CN(C)CCOC(=O)COc1ccc(Cl)cc1` it was 11% and 8.28%; in that of `CCc1c(C)[nH]c2c1C(=O)C(CN1CCOCC1)CC2` (configuration not stated), 2.02% and 26.2%.

`CCOC(=O)c1cnc2c(cnn2CC)c1NN=C(C)C`: the max response was 1.49% and 6.62%. Take `CN(C)C(=O)Oc1ccc[n+](C)c1`: the max response was -5.59% and 6.64%. With `CSc1ccc(C(=O)c2[nH]c(=O)[nH]c2C)cc1`, the max response is 9.34% and 5.87%. The same measure, in the same setting: in the case of `CO[C@@]1(NC(=O)CSCC#N)C(=O)N2C(C(=O)O)=C(CSc3nnnn3C)CS[C@@H]21` it was 0.458% and 21.8%; in that of `CCCOc1ccccc1-c1nc2n[nH]nc2c(=O)[nH]1`, -5.53% and 14.3%; in that of `NC(=O)c1ncn([C@@H]2O[C@H](CO)[C@@H](O)[C@H]2O)c1O`, 13.6%. As for `CCn1nc(C(=O)O)c(=O)c2cc3c(cc21)OCO3`, the max response was 3.16% and -5.51%. Same read-out and setting: in the case of `NC(Cc1ccc(Cl)cc1)C(=O)O` (configuration not stated) it was 3.16%. For the compound `CC1=C(C)C(=O)C(CCCCC#CCCCC#CCO)=C(C)C1=O`, the Potency was 14.1 µM (active).

Take `CN(C)CCN(Cc1cccs1)c1ccccn1`: the max response is -13% and 5.58%.

For the compound `C[C@@H](O)[C@H]1C(=O)N2C(C(=O)O)=C(SCCN=CN)C[C@H]12`, the max response is 3.85% and 8.18%. The same measure, in the same setting: in the case of `Cc1nc2c([nH]1)c(=O)n(C)c(=O)n2Cc1ccco1` it was -4.35% and 2.16%; in that of `CCNC(=O)N1CCN(CCCC(c2ccc(F)cc2)c2ccc(F)cc2)CC1`, -23% and -10.4%; in that of `NC(N)=NC(=O)Cc1c(Cl)cccc1Cl`, 5.89% and 26.9%. For the compound `CCCN(CCC)C(=O)C(CCC(=O)O)NC(=O)c1ccccc1` (configuration not stated), the max response was 9.09% and 23.8%. Same read-out and setting: in the case of `COCCOC(=O)C1=C(C)NC(C)=C(C(=O)OC(C)C)C1c1cccc([N+](=O)[O-])c1` (configuration not stated) it was 18.6% and 13.2%. As for `NCCCNCCSP(=O)(O)O`, the max response is 4.77% and 12.2%.

As for `CCn1cc(C(=O)O)c(=O)c2cc3c(cc21)OCO3`, the max response was -6.25% and -3.93%. On the same count and under the same terms, in the case of `CC(C)(C)NCC(O)c1cc(O)cc(O)c1` (configuration not stated) it was -9.6% and 12.9%. Same read-out and setting: with `CCCN1C[C@H](CSC)C[C@@H]2c3cccc4[nH]cc(c34)C[C@H]21` the figure was 27.1%.

Regarding `C[N+](C)(C)CCOC(=O)CCC(=O)OCC[N+](C)(C)C`, the max response is 0.123% and 29.2%. Same read-out and setting: with `CN/C(=C\[N+](=O)[O-])NCCSCc1ccc(CN(C)C)o1` the figure was 33.4%.

As for `O=C(O)CP(=O)(O)O`, the max response is -7.11% and 18.5%. The same measure, in the same setting: with `C#CCN(C)CCCOc1ccc(Cl)cc1Cl` the figure was -2.39% and 17.1%.
